Experimental data taken from PubChem BioAssay (NCATS).
Results filed as inconclusive are left out. The source made the active and inactive calls. Calls come from the whole dose curve; as a rule, active = well fitted cell-killing curve with a large enough effect; inconclusive = small, poorly fitted or top-dose-only effect, or effect the other way; inactive = flat fitted curve, though single readings scatter. Where a SMILES comes first, the peptide text is derived from it. The star is where a group is joined. AFC = O=c1cc(C(F)(F)F)c2ccc(N*)cc2o1

Experiments:
Test in all cases: Primary qHTS to identify gynecologic anti-cancer compounds using libraries of approved drugs and bioactive compounds (AID 1345084); note: nearly all actives have a fitted effect of over 55% in size
C33A = conditions: Gynecologic cancer cell panel viability, ATPlite luminescence, 48 h; series mostly up to 57.5 µM
Procedure, shortened: (§1)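 Cells, 1,000 per well, plated 16 h, then exposed 48 h at 37 C to compounds. Viability by ATPlite luminescence after 15 min at room temperature.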

CAOV3 = conditions: Gynecologic cancer cell panel viability, ATPlite luminescence, 48 h; series mostly up to 57.5 µM
Procedure, shortened: as §1

CASKI = conditions: Gynecologic cancer cell panel viability, ATPlite luminescence, 48 h; series mostly up to 57.5 µM
Procedure, shortened: as §1

Es-2 = conditions: Gynecologic cancer cell panel viability, ATPlite luminescence, 48 h; series mostly up to 57.5 µM
Procedure, shortened: as §1

HeLa = conditions: Gynecologic cancer cell panel viability, ATPlite luminescence, 48 h; series mostly up to 57.5 µM
Procedure, shortened: as §1

Hek293T = conditions: Gynecologic cancer cell panel viability, ATPlite luminescence, 48 h, control line for the selectivity index; series mostly up to 57.5 µM
Procedure, shortened: as §1

JEG-3 = conditions: Gynecologic cancer cell panel viability, ATPlite luminescence, 48 h; series mostly up to 57.5 µM
Procedure, shortened: as §1

OV90 = conditions: Gynecologic cancer cell panel viability, ATPlite luminescence, 48 h; series mostly up to 57.5 µM
Procedure, shortened: as §1

PA-1 = conditions: Gynecologic cancer cell panel viability, ATPlite luminescence, 48 h; series mostly up to 57.5 µM
Procedure, shortened: as §1

SKOV3 = conditions: Gynecologic cancer cell panel viability, ATPlite luminescence, 48 h; series mostly up to 57.5 µM
Procedure, shortened: as §1

Tov-21-G = conditions: Gynecologic cancer cell panel viability, ATPlite luminescence, 48 h; series mostly up to 57.5 µM
Procedure, shortened: as §1

Tov112D = conditions: Gynecologic cancer cell panel viability, ATPlite luminescence, 48 h; series mostly up to 57.5 µM
Procedure, shortened: as §1
% is set by controls: 0 for no effect and ±100 for the full control effect.

CC(C)(O)/C=C/CC(C)(O)C1C(O)CC2(C)C3CCC4C(C)(C)C(=O)CCC4(C)C3CCC12C (centres undefined)
inactive: Potency (C33A) | Potency (CAOV3) | Potency (CASKI) | Potency (Es-2) | Potency (HeLa) | Potency (Hek293T) | Potency (JEG-3) | Potency (OV90) | Potency (PA-1) | Potency (SKOV3) | Potency (Tov-21-G) | Potency (Tov112D)

COc1ccc([C@@]2(O)c3c(ccc4c3OC(C)(CCC=C(C)C)C=C4)NC(=O)[C@@H]2OC)cc1 (some centres undefined)
inactive: Potency (C33A) | Potency (CAOV3) | Potency (CASKI) | Potency (Es-2) | Potency (HeLa) | Potency (Hek293T) | Potency (JEG-3) | Potency (OV90) | Potency (PA-1) | Potency (SKOV3) | Potency (Tov-21-G) | Potency (Tov112D)

CC(C)CC(=O)O[C@@H]1OC=C(CO[C@@H]2O[C@H](CO)[C@@H](O)[C@H](O)[C@H]2O)[C@H]2[C@@H]3O[C@H]3[C@@](O)(CO)[C@@H]12
inactive: Potency (C33A) | Potency (CAOV3) | Potency (CASKI) | Potency (Es-2) | Potency (HeLa) | Potency (Hek293T) | Potency (JEG-3) | Potency (OV90) | Potency (PA-1) | Potency (SKOV3) | Potency (Tov-21-G) | Potency (Tov112D)

C=CC(C)(C)C12C=C(OC)C(=O)N3C(C(C)C)C(=O)NC31N(OC)c1ccccc12 (centres undefined)
inactive: Potency (C33A) | Potency (CAOV3) | Potency (CASKI) | Potency (Es-2) | Potency (HeLa) | Potency (Hek293T) | Potency (JEG-3) | Potency (OV90) | Potency (PA-1) | Potency (SKOV3) | Potency (Tov-21-G) | Potency (Tov112D)

CC(C)C(N)C(=O)OCCOCn1cnc2c(=O)[nH]c(N)nc21 (centres undefined)
inactive: Potency (C33A) | Potency (CAOV3) | Potency (CASKI) | Potency (Es-2) | Potency (HeLa) | Potency (Hek293T) | Potency (JEG-3) | Potency (OV90) | Potency (PA-1) | Potency (SKOV3) | Potency (Tov-21-G) | Potency (Tov112D)

O=C(OC1C=C(CO)C2C(OC3OC(CO)C(O)C(O)C3O)OC=CC12)c1ccc(O)cc1 (centres undefined)
inactive: Potency (C33A) | Potency (CAOV3) | Potency (CASKI) | Potency (Es-2) | Potency (HeLa) | Potency (Hek293T) | Potency (JEG-3) | Potency (OV90) | Potency (PA-1) | Potency (SKOV3) | Potency (Tov-21-G) | Potency (Tov112D)

CC1=CC(=O)CC2C1(O)CCC(C)C21CC(c2ccoc2)OC1=O (centres undefined)
inactive: Potency (C33A) | Potency (CAOV3) | Potency (CASKI) | Potency (Es-2) | Potency (HeLa) | Potency (Hek293T) | Potency (JEG-3) | Potency (OV90) | Potency (PA-1) | Potency (SKOV3) | Potency (Tov-21-G) | Potency (Tov112D)

CC(=O)N[C@@H](Cc1c[nH]c2ccccc12)C(=O)N[C@@H](CCC(=O)O)C(=O)N[C@@H](Cc1cnc[nH]1)C(=O)N[C@@H](CC(=O)O)C(=O)Nc1ccc2c(C(F)(F)F)cc(=O)oc2c1 (Ac-WEHD-{AFC})
inactive: Potency (C33A) | Potency (CAOV3) | Potency (CASKI) | Potency (Es-2) | Potency (HeLa) | Potency (Hek293T) | Potency (JEG-3) | Potency (OV90) | Potency (PA-1) | Potency (SKOV3) | Potency (Tov-21-G) | Potency (Tov112D)

CC1CCC2(C(=O)O)CCC3(C)C(=CCC4C5(C)CCC(OC(=O)/C=C/c6ccccc6)C(C)(C)C5CCC43C)C2C1C (centres undefined)
inactive: Potency (C33A) | Potency (CAOV3) | Potency (CASKI) | Potency (Es-2) | Potency (HeLa) | Potency (Hek293T) | Potency (JEG-3) | Potency (OV90) | Potency (PA-1) | Potency (SKOV3) | Potency (Tov-21-G) | Potency (Tov112D)

C=C1C(=O)OC2CC(C)=C(C(C)CCCO)C(O)C12 (centres undefined)
inactive: Potency (C33A) | Potency (CAOV3) | Potency (CASKI) | Potency (Es-2) | Potency (HeLa) | Potency (Hek293T) | Potency (JEG-3) | Potency (OV90) | Potency (PA-1) | Potency (SKOV3) | Potency (Tov-21-G) | Potency (Tov112D)

CN=C(N)NCCCCC/C=C(/C)CC(C)C1OC(=O)C(C)C(O)/C=C/C(C)C(O)CC(O)C(C)C(O)CCC(C)C(O)CC2(O)OC(CC(OC(=O)CC(=O)O)CC(O)CC(O)C(C)C(O)/C(C)=C/CCC1C)CC(O)C2O (centres undefined)
inactive: activity change, negative = cytotoxicity (C33A) 11.4% [at 11.6 µM] | activity change, negative = cytotoxicity (CAOV3) 12.9% [at 11.6 µM] | activity change, negative = cytotoxicity (CASKI) 9.88% [at 11.6 µM] | activity change, negative = cytotoxicity (Es-2) 0.226% [at 11.6 µM] | activity change, negative = cytotoxicity (HeLa) 3.51% [at 11.6 µM] | activity change, negative = cytotoxicity (Hek293T) 10.1% [at 11.6 µM] | activity change, negative = cytotoxicity (JEG-3) 16% [at 11.6 µM] | activity change, negative = cytotoxicity (OV90) 7.81% [at 11.6 µM] | activity change, negative = cytotoxicity (PA-1) 16.3% [at 11.6 µM] | activity change, negative = cytotoxicity (SKOV3) 0% [at 11.6 µM] | activity change, negative = cytotoxicity (Tov-21-G) 3.06% [at 11.6 µM] | activity change, negative = cytotoxicity (Tov112D) -6.61% [at 11.6 µM]

CC1(C)CC[C@]2(C(=O)O[C@@H]3O[C@H](CO[C@@H]4O[C@H](CO)[C@@H](O)[C@H](O)[C@H]4O[C@@H]4O[C@H](CO)[C@@H](O)[C@H](O)[C@H]4O)[C@@H](O)[C@H](O[C@@H]4O[C@H](CO)[C@@H](O)[C@H](O)[C@H]4O)[C@H]3O)CC[C@]3(C)C(=CCC4[C@@]5(C)CC[C@@H](O)[C@@](C)(C(=O)O[C@@H]6O[C@H](CO)[C@@H](O)[C@H](O)[C@H]6O)C5CC[C@]43C)[C@@H]2C1 (some centres undefined)
inactive: activity change, negative = cytotoxicity (C33A) -23% [at 6.55 µM] | activity change, negative = cytotoxicity (CAOV3) 2.18% [at 6.55 µM] | activity change, negative = cytotoxicity (CASKI) -2.18% [at 6.55 µM] | activity change, negative = cytotoxicity (Es-2) 0.72% [at 6.55 µM] | activity change, negative = cytotoxicity (HeLa) 5.19% [at 6.55 µM] | activity change, negative = cytotoxicity (Hek293T) 16.4% [at 6.55 µM] | activity change, negative = cytotoxicity (JEG-3) -0.894% [at 6.55 µM] | activity change, negative = cytotoxicity (OV90) -0.699% [at 6.55 µM] | activity change, negative = cytotoxicity (PA-1) 5.56% [at 6.55 µM] | activity change, negative = cytotoxicity (SKOV3) -6.61% [at 6.55 µM] | activity change, negative = cytotoxicity (Tov-21-G) -1.95% [at 6.55 µM] | activity change, negative = cytotoxicity (Tov112D) -1.22% [at 6.55 µM]
